About 2,000 (36%) of roughly 5,500 compounds were called active. Roughly 18% stayed inconclusive and do not appear here. No stated cut-off is given here; in the data, active means normalized growth mostly below about 0.91 (no sharp cut-off); inconclusive means no clear call, values can overlap the other calls; inactive means mostly above about 0.92. This is one part of the list.
Assay: chemical genetic growth profiling, strain panel (AID 1159580);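 further: tested at 20 µM; growth read once vehicle control cultures reached saturation at 30 °C; 1 = growth at the plate median or of vehicle wells; lower values mean less growth of the strain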
Conditions: growth OD
[1] = S. cerevisiae deletion strains, locus YHR030C, strain SLT2, hits give low values
[2] = S. cerevisiae deletion strains, locus YJL187C, strain SWE1, hits give low values

Measured: normalized growth

COP(=S)(OC)Oc1ccc(Sc2ccc(OP(=S)(OC)OC)cc2)cc1
inactive: S. cerevisiae deletion strains, locus YAL021C, strain ccr4, hits give low values 1 | S. cerevisiae deletion strains, locus YAL026C, strain drs2, hits give low values 1 | S. cerevisiae deletion strains, locus YAL030W, strain snc1, hits give low values 0.999 | S. cerevisiae deletion strains, locus YBL061C, strain skt5, hits give low values 1.01 | S. cerevisiae deletion strains, locus YBR009C, strain hhf1, hits give low values 1.01 | S. cerevisiae deletion strains, locus YBR023C, strain chs3, hits give low values 1.01 | S. cerevisiae deletion strains, locus YBR171W, strain sec66, hits give low values 0.992 | S. cerevisiae deletion strains, locus YBR231C, strain swc5, hits give low values 1 | S. cerevisiae deletion strains, locus YBR279W, strain paf1, hits give low values 1.01 | S. cerevisiae deletion strains, locus YCL011C, strain gbp2, hits give low values 1 | S. cerevisiae deletion strains, locus YCL016C, strain dcc1, hits give low values 1.01 | S. cerevisiae deletion strains, locus YCL061C, strain MRC1, hits give low values 1.01 | S. cerevisiae deletion strains, locus YCL069W, strain vba3, hits give low values 1.01 | S. cerevisiae deletion strains, locus YCR088W, strain abp1, hits give low values 0.994 | S. cerevisiae deletion strains, locus YDL005C, strain med2, hits give low values 0.998 | S. cerevisiae deletion strains, locus YDL040C, strain nat1, hits give low values 1 | S. cerevisiae deletion strains, locus YDR001C, strain nth1, hits give low values 1.01 | S. cerevisiae deletion strains, locus YDR069C, strain doa4, hits give low values 1.02 | S. cerevisiae deletion strains, locus YDR137W, strain rgp1, hits give low values 1.02 | S. cerevisiae deletion strains, locus YDR159W, strain sac3, hits give low values 0.994 | S. cerevisiae deletion strains, locus YDR195W, strain ref2 0.976 | S. cerevisiae deletion strains, locus YDR297W, strain sur2, hits give low values 1 | S. cerevisiae deletion strains, locus YDR334W, strain swr1, hits give low values 1.01 | S. cerevisiae deletion strains, locus YDR335W, strain msn5, hits give low values 1.01 | S. cerevisiae deletion strains, locus YDR392W, strain spt3, hits give low values 0.993 | S. cerevisiae deletion strains, locus YEL003W, strain gim4, hits give low values 1.01 | S. cerevisiae deletion strains, locus YEL037C, strain rad23, hits give low values 1 | S. cerevisiae deletion strains, locus YEL061C, strain CIN8 (second series), hits give low values 1 | S. cerevisiae deletion strains, locus YER015W, strain faa2, hits give low values 1 | S. cerevisiae deletion strains, locus YER016W, strain bim1, hits give low values 1 | S. cerevisiae deletion strains, locus YER111C, strain swi4, hits give low values 1 | S. cerevisiae deletion strains, locus YER155C, strain BEM2 (second series), hits give low values 1 | S. cerevisiae deletion strains, locus YFR010W, strain ubp6, hits give low values 1.01 | S. cerevisiae deletion strains, locus YGL167C, strain pmr1, hits give low values 0.998 | S. cerevisiae deletion strains, locus YGL173C, strain kem1, hits give low values 1 | S. cerevisiae deletion strains, locus YGL227W, strain vid30, hits give low values 1 | S. cerevisiae deletion strains, locus YGL240W, strain doc1, hits give low values 0.999 | S. cerevisiae deletion strains, locus YGL253W, strain hxk2, hits give low values 1 | S. cerevisiae deletion strains, locus YHR013C, strain ard1, hits give low values 0.986 | S. cerevisiae deletion strains, locus YHR027C, strain rpn1, hits give low values 1.01 | [1] 0.973 | S. cerevisiae deletion strains, locus YHR079C, strain IRE1, hits give low values 1.01 | S. cerevisiae deletion strains, locus YHR142W, strain chs7, hits give low values 1.01 | S. cerevisiae deletion strains, locus YJL092W, strain hpr5, hits give low values 1 | S. cerevisiae deletion strains, locus YJL095W, strain BCK1 (second series), hits give low values 1 | S. cerevisiae deletion strains, locus YJL095W, strain BCK1, hits give low values 0.999 | S. cerevisiae deletion strains, locus YJL115W, strain asf1, hits give low values 1 | S. cerevisiae deletion strains, locus YJL129C, strain trk1, hits give low values 1.02 | S. cerevisiae deletion strains, locus YJL154C, strain vps35, hits give low values 1.01 | S. cerevisiae deletion strains, locus YJL164C, strain tpk1, hits give low values 1.02 | S. cerevisiae deletion strains, locus YJL166W, strain qcr8, hits give low values 1.01 | [2] 1.01 | S. cerevisiae deletion strains, locus YJR066W, strain TOR1, hits give low values 0.946 | S. cerevisiae deletion strains, locus YKL160W, strain elf1, hits give low values 1 | S. cerevisiae deletion strains, locus YKR026C, strain gcn3, hits give low values 1 | S. cerevisiae deletion strains, locus YKR091W, strain srl3, hits give low values 0.997 | S. cerevisiae deletion strains, locus YLL001W, strain dnm1, hits give low values 1 | S. cerevisiae deletion strains, locus YLL026W, hits give low values 0.995 | S. cerevisiae deletion strains, locus YLL041C, strain sdh2, hits give low values 1 | S. cerevisiae deletion strains, locus YLR027C, strain aat2, hits give low values 1 | S. cerevisiae deletion strains, locus YLR113W, strain HOG1, hits give low values 0.977 | S. cerevisiae deletion strains, locus YLR221C, strain rsa3, hits give low values 1 | S. cerevisiae deletion strains, locus YLR258W, strain gsy2, hits give low values 1 | S. cerevisiae deletion strains, locus YLR262C, strain YPT6 (second series), hits give low values 1.04 | S. cerevisiae deletion strains, locus YLR320W, strain mms22, hits give low values 0.993 | S. cerevisiae deletion strains, locus YLR342W, strain FKS1, hits give low values 1.01 | S. cerevisiae deletion strains, locus YLR357W, strain rsc2, hits give low values 1.01 | S. cerevisiae deletion strains, locus YLR370C, strain arc18, hits give low values 1.01 | S. cerevisiae deletion strains, locus YLR384C, strain iki3, hits give low values 1 | S. cerevisiae deletion strains, locus YML120C, strain ndi1, hits give low values 1.01 | S. cerevisiae deletion strains, locus YMR058W, strain fet3, hits give low values 1.04 | S. cerevisiae deletion strains, locus YMR125W, strain sto1, hits give low values 1 | S. cerevisiae deletion strains, locus YMR129W, hits give low values 1.01 | S. cerevisiae deletion strains, locus YMR205C, strain PFK2, hits give low values 0.992 | S. cerevisiae deletion strains, locus YMR231W, strain pep5, hits give low values 1 | S. cerevisiae deletion strains, locus YNL071W, strain lat1, hits give low values 1.01 | S. cerevisiae deletion strains, locus YNL183C, strain NPR1, hits give low values 0.945 | S. cerevisiae deletion strains, locus YNL209W, strain ssb2, hits give low values 1.01 | S. cerevisiae deletion strains, locus YNL248C, strain rpa49, hits give low values 1 | S. cerevisiae deletion strains, locus YNL322C, strain KRE1 (second series), hits give low values 1 | S. cerevisiae deletion strains, locus YNR049C, strain mso1, hits give low values 1.01 | S. cerevisiae deletion strains, locus YOR001W, strain rrp6, hits give low values 1 | S. cerevisiae deletion strains, locus YOR070C, strain gyp1, hits give low values 1.01 | S. cerevisiae deletion strains, locus YOR080W, strain dia2, hits give low values 1 | S. cerevisiae deletion strains, locus YOR083W, strain WHI5, hits give low values 1.01 | S. cerevisiae deletion strains, locus YOR106W, strain vam3, hits give low values 0.999 | S. cerevisiae deletion strains, locus YOR231W, strain MKK1, hits give low values 0.984 | S. cerevisiae deletion strains, locus YOR265W, strain rbl2, hits give low values 1.02 | S. cerevisiae deletion strains, locus YOR270C, strain vph1, hits give low values 1.03 | S. cerevisiae deletion strains, locus YOR290C, strain snf2, hits give low values 1 | S. cerevisiae deletion strains, locus YPL051W, strain arl3, hits give low values 1.01 | S. cerevisiae deletion strains, locus YPL078C, strain atp4, hits give low values 1.01 | S. cerevisiae deletion strains, locus YPL106C, strain sse1, hits give low values 1.03 | S. cerevisiae deletion strains, locus YPL240C, strain hsp82, hits give low values 1 | S. cerevisiae deletion strains, locus YPL256C, strain CLN2, hits give low values 1.03

O=[N+]([O-])c1ccc(C(O)C(O)CO)cc1 (configuration not stated)
inactive: S. cerevisiae deletion strains, locus YAL013W, strain DEP1, hits give low values 0.974 | S. cerevisiae deletion strains, locus YBR229C, strain ROT2, hits give low values 0.981 | S. cerevisiae deletion strains, locus YDL101C, strain DUN1, hits give low values 1.01 | S. cerevisiae deletion strains, locus YDR150W, strain NUM1, hits give low values 1 | S. cerevisiae deletion strains, locus YEL061C, strain CIN8, hits give low values 1 | S. cerevisiae deletion strains, locus YGR078C, strain PAC10, hits give low values 0.996 | [1] 1.07 | S. cerevisiae deletion strains, locus YHR087W, strain rtc3, hits give low values 0.958 | [2] 0.993 | S. cerevisiae deletion strains, locus YJR043C, strain POL32, hits give low values 0.987 | S. cerevisiae deletion strains, locus YJR075W, strain HOC1, hits give low values 0.988 | S. cerevisiae deletion strains, locus YLR039C, strain RIC1, hits give low values 0.974 | S. cerevisiae deletion strains, locus YLR058C, strain SHM2 (second series), hits give low values 0.988 | S. cerevisiae deletion strains, locus YLR085C, strain ARP6, hits give low values 0.986 | S. cerevisiae deletion strains, locus YLR262C, strain YPT6, hits give low values 0.963 | S. cerevisiae deletion strains, locus YML094W, strain GIM5, hits give low values 0.99 | S. cerevisiae deletion strains, locus YMR219W, strain ESC1, hits give low values 0.994 | S. cerevisiae deletion strains, locus YMR263W, strain SAP30, hits give low values 1 | S. cerevisiae deletion strains, locus YMR307W, strain GAS1, hits give low values 0.959 | S. cerevisiae deletion strains, locus YNL153C, strain GIM3, hits give low values 0.987 | S. cerevisiae deletion strains, locus YNL298W, strain CLA4 (second series), hits give low values 0.961 | S. cerevisiae deletion strains, locus YNL322C, strain KRE1, hits give low values 0.996 | S. cerevisiae deletion strains, locus YNR030W, strain Alg12, hits give low values 0.983 | S. cerevisiae deletion strains, locus YPL055C, strain LGE1, hits give low values 0.971 | S. cerevisiae deletion strains, locus YPL241C, strain CIN2, hits give low values 1 | S. cerevisiae deletion strains, locus YPR135W, strain CTF4, hits give low values 1.02 | S. cerevisiae strains, strain wild type, hits give low values 0.979

From PubChem BioAssay AID1159580 (chemical genetic matrix, 2015)
